Over roughly 33,000 sequences, “E-score (-0.5 to 0.5)” has its median near -0.017; the highest 2% begin near 0.3. For the sample, the highest values were picked, then their nearest neighbours and some sequences at random.
Biological target: T1, Sut1 (UniProt P53032)
T1 sequence: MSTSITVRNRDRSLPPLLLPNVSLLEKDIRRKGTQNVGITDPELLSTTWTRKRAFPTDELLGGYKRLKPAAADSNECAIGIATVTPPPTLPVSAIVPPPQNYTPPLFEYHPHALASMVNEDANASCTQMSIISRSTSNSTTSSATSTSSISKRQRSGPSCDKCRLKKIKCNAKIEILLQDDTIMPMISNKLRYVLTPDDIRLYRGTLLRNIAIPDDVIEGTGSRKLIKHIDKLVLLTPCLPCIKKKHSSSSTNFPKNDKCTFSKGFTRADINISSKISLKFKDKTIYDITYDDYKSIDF
Assay: PBM E-score (8-mer binding enrichment) (E-score (-0.5 to 0.5)); higher = stronger / more preferred TF binding
Conditions: protein concentration: 200 nM; construct: GST-full length
Outline: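 Full-length yeast transcription factors or their DNA-binding domains, GST-tagged and expressed with PURExpress, were applied at about 100-200 nM to universal all-10-mer Agilent arrays. These arrays had been made double-stranded by primer extension on fresh or once-stripped slides. Detection used fluorescent anti-GST, normalisation used masliner, and E-scores for ungapped eight-base words pooled with reverse complements came from the Universal PBM Analysis Suite.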

Sequence | PBM E-score
CAACCGGG | -0.129
ATCCGTTC | 0.147
ACACTAGA | 0.0902
GCCACTCA | -0.126
ATCGGAAT | 0.352
GCCTTGCC | -0.155
GACTTCGC | 0.0243
CTCGGAGC | 0.389
AAGTTGCG | 0.108
ATCCGGAA | 0.303
ATTTTCCC | -0.105
CAAATTCA | 0.0268
CAATGATA | 0.144
GTCATAGA | -0.0539
GGTTTATA | 0.0479
ACTCCTGC | 0.0597
CTTAAAGC | -0.0652
ATGTTCGG | 0.181
TGTCCGAA | 0.428
TCGGTGAA | 0.0263
ATTATAAT | 0.378
CGAGTGAG | 0.0764
CGTAATTC | 0.0414
ACATCAAT | 0.201
AAGAGTCG | 0.00242

Sequence | PBM E-score
CACCCACG | -0.0788
ATTAAATA | 0.315
ACTATATA | 0.308
AGTAATAT | 0.312
CATTCGGA | 0.392
ATCCGGCC | 0.135
ATTATTTG | 0.319
AGTTAAAG | 0.0654
TACAATGA | 0.153
TAATGAAA | 0.154
CCCATATC | -0.043
CGTCTTGA | 0.0919
CCACCCAG | -0.129
AAGGTCTA | -0.127
ATTGAAAT | 0.311
CAGCTGAA | -0.109
CTGCAAGA | -0.136
AGCGGAAT | 0.0494
GGAAGAGA | 0.0239
TAGCATCA | -0.0462
ATGTTGGC | -0.0785
CTATCGGC | -0.13
GCAATACA | 0.196
AGATTCAT | 0.0265
ACCCTGGG | -0.279

Sequence | PBM E-score
GTTTAAAC | 0.31
ACCTCCGT | 0.165
CAAGAGAA | 0.0231
ACGGAGAC | 0.232
AACGGAGC | 0.231
AACTGTCG | 0.00476
CACCGAGA | -0.0582
CGGGGTTC | 0.398
CTATTTAA | 0.188
CAAACTCC | 0.356
ATGATAAA | 0.233
TCCTCCGA | 0.0213
GGTTCGCA | -0.0674
TCGTTCCA | -0.0676
CCTCGGAA | 0.215
AAAATAAA | 0.347
AGCCTAAC | -0.192
CCGAAAAG | 0.178
ACTCGGTC | -0.072
CATAAGGA | -0.134
ACAGACAA | 0.294
CCGGACAA | 0.283
ACGTACTA | -0.0235
ATCTGCAG | 0.0906
ACCGGACC | 0.364

Sequence | PBM E-score
AGACCGGA | 0.277
ATTTATTA | 0.269
TTCGGAAA | 0.252
CTTCGGTA | 0.0563
ATCACCTA | -0.13
GGCGTCGA | -0.167
AAAACTGG | 0.149
CCGCGGAC | 0.274
GGGAAATA | 0.0403
AGAGTCTG | -0.236
CGACTTAC | -0.0195
CCGATAAG | 0.111
CCATCTCC | 0.256
GATCAAAC | -0.00328
CGGGGTTA | 0.382
ACACAACA | 0.128
TACTCGGA | 0.324
CCATACAA | 0.0626
CCCTCCGA | 0.0492
CGTCAACG | 0.0766
TAGTCGCA | -0.0489
CATTATAC | 0.151
ATCCGGTC | -0.00108
AGCACGCG | 0.0217
GGGCTACC | -0.227

Sequence | PBM E-score
GAACCGGA | 0.32
CGAAAAGC | -0.0121
GTCCGAAC | 0.397
AGCGGACG | -0.118
GAATAAAA | 0.242
ATAAATTG | 0.268
GGCTTACA | 0.0643
GTGTCCGA | 0.149
AGTCGGAG | 0.316
AAACCGGA | 0.309
CCTCCGGC | 0.106
CGAGTCCA | -0.139
CTTATTTC | 0.207
AACGGACT | 0.444
ATCTCCCC | -0.285
CACGGAGA | 0.355
ACTGCAAG | -0.0394
CACTTTAA | 0.157
CAACCCCG | 0.355
CGGACTAA | 0.454
CAAAATTA | 0.241
AACCAACC | -0.178
GGAACTCC | 0.356
GCAGAATA | -0.0687
CCCGATTC | 0.0897

Sequence | PBM E-score
CTCGGACC | 0.368
CTCGCCCC | -0.298
TAAGAATA | -0.086
CAGGTTAG | -0.082
AACTAAAG | 0.195
GTCTCCAA | -0.0301
CCCAAAAG | -0.0557
CAGAGTCC | 0.17
TATATATA | 0.381
CAGTCACA | -0.17
CAAGATTA | 0.132
TACTCCGA | 0.491
AATCCGAA | 0.159
ACATCGGA | 0.351
CCCGGATA | 0.123
ATAACTCG | 0.149
CTCTTAAC | 0.042
GGTCGAAA | -0.14
CCTTGCAG | -0.143
CATCGAAC | -0.0517
ATGAATAC | 0.132
AATACTCC | 0.199
ATACGGAC | 0.374
GGCCGGAC | 0.302
GTCTCGGA | 0.316

Sequence | PBM E-score
ACGGACCT | 0.339
AGTGGATG | -0.0759
CCATTATA | 0.135
CGAGTTTA | 0.0867
GATAGTAC | -0.00235
CAGGAGAA | 0.0231
ATTTCGGG | 0.0466
TCTCCGCA | 0.225
AACCCGAT | -0.0428
ACATTAAA | 0.259
ACAAATAC | 0.205
TAGTCCCA | -0.21
GCTAGGGA | -0.308
AAAAGTCT | 0.102
TCGATCAA | -0.00575
ATTTGCTC | 0.141
ATCACGGA | 0.402
ACGCTAAC | -0.22
CGAGTCCG | 0.426
ACGTCCGC | -0.121
GGGACTCA | -0.288
AACTAGAG | 0.0891
AACGTCTT | -0.113
CTCTAAAG | -0.0246

Source: the supplement of paper PMC3334620
